Laboratory results taken from PubChem BioAssay (Tox21).
Records with an inconclusive call do not appear. Where a call stands in place of a potency, no number is given. Active and inactive are the calls of the source. The call rests on the fitted dose curve; in most records, active means well fitted cell-killing curve with a large enough effect in the repeat runs; inconclusive means weak or mixed curves, or effect the other way; inactive means flat fitted curve, though single readings scatter.

Assay: qHTS RealTime-Glo MT Cell Viability Assay in HepG2 cells - 0 hour (AID 1224889); further: nearly all actives have a fitted effect of over 50% in size
Settings: RealTime-Glo luminescence; series mostly up to 76.8 µM
Text: U.S. Tox21 Program National Center for Advancing Translational Sciences [NCATS] NIH Chemical Genomics Center [NCGC] U.S. Environmental Protection Agency [EPA] National Institutes of Environmental Health Sciences [NIEHS] National Toxicology Program [NTP] U.S. Food and Drug Administration [FDA] Tox21 Assay Overview: Measure of cell viability is critical in the cell-base assay. Analysis of cell viability is necessary for the characterization of cell responses to cytotoxic drugs and environmental stress. A RealTime-Glo MT Cell Viability Assay to monitor cell viability in real time of continues cell culture during 40 hours of compound treatment was used to screen Tox21 10K library compounds in HepG2 cells. The RealTime-Glo MT Cell Viability Assay is a nonlytic, homogeneous, bioluminescent method to measure cell viability in real time using a simple, plate-based method. The assay involves adding NanoLuc luciferase and a cell-permeant prosubstrate to cells in culture. Viable cells reduce the proprietary prosubstrate to generate a substrate for NanoLuc luciferase. This substrate diffuses from cells into the surrounding culture medium, where it is rapidly used by the NanoLuc Enzyme to produce a luminescent signal. The signal correlates with the number of viable cells, making the assay well suited for cytotoxicity studies.
Tox21 Assay Protocol Summary: The mixture of HepG2 cell suspension and reagents were dispensed at 600cells/6 ul/well in 1536-well tissue culture treated black solid bottom plates using a Multidrop dispenser. After the assay plates were incubated at a 37 C/5% CO2 incubator for 5 hours, 23 nL of compounds dissolved in DMSO, positive and negative controls was transferred to the assay plate by a pintool work station. The plates were incubated at 37 C for 40 hours. The luminescence intensity were measured at 0h, 8h, 16h, 24h, 32h and 40h time points using ViewLux plate reader during compound treatment.
Potency means the concentration at half of the fitted maximal effect.

Compound | Potency
CN1CCCN=C1COC(=O)C(O)(c1ccccc1)C1CCCCC1 (stereo not given) | inactive
O=C(Cn1ccnc1[N+](=O)[O-])NCCO | inactive
CCOC(=O)OC(C)OC(=O)[C@@H]1N2C(=O)[C@@H](NC(=O)[C@H](N)c3ccccc3)[C@H]2SC1(C)C (stereo not given in full) | inactive
COC(=O)CCS | inactive
CCCCCC[C@@H](O)C/C=C\CCCCCCCC(=O)O | inactive
CN1CCCC(n2nc(Cc3ccc(Cl)cc3)c3ccccc3c2=O)CC1 (stereo not given) | inactive
CCc1ccccc1 | inactive
CCCCCCC(C)(C)C(=O)O | inactive
CC(C)=CCC1C(=O)N(c2ccccc2)N(c2ccccc2)C1=O | inactive
Nc1ncnc2c1ncn2[C@H]1CC[C@@H](CO)O1 | inactive
CC(C)=CC(=O)C=C(C)C | inactive
Cc1ccccc1S | inactive
C1COC1 | inactive
CCCCOc1ccc(OCCCN2CCOCC2)cc1 | inactive
CCC1CO1 (stereo not given) | inactive
c1ccc2sc(SN(C3CCCCC3)C3CCCCC3)nc2c1 | inactive
CC(C)(O)c1ccc(CNC(=O)c2cccnc2Oc2ccc3nonc3c2)cc1 | inactive
C[C@H]1C[C@H](O)c2ccsc2S1(=O)=O | inactive
CCCCCC#CC(=O)OC | inactive
COC(=O)CS | inactive

Compound | Potency
CN1C(=O)OC(C)(C)C1=O | inactive
CCOc1cccc(-n2cc(C(=O)N3CCN(c4cc(C(=O)O)c5ccccc5c4)CC3)nc2-c2ccc(C)cc2)c1 | inactive
Cc1cccc(O)c1N | inactive
Cc1ccc(OC(=O)c2ccccc2O)cc1 | inactive
Brc1cc(Br)c(Oc2cc(Br)c(Br)cc2Br)cc1Br | inactive
Cc1cc(C)cc(N)c1 | inactive
O=C(O)C[C@H](NC(=O)OCc1ccccc1)C(=O)O | inactive
CC(=O)OCC[N+](C)(C)C | inactive
C=COCC(C)C | inactive
C[C@@]12CCC[C@H]1[C@@H]1CC[C@H]3C[C@@H](O)CC[C@]3(C)[C@H]1CC2 | inactive
CCCCCCCCC(CCCCCC)C(=O)O (stereo not given) | inactive
Cc1c(C)c2c(c(C)c1OC(=O)CCC(=O)OCCO)CC[C@@](C)(CCC[C@H](C)CCC[C@H](C)CCCC(C)C)O2 | inactive
CCCCCCNC(=O)n1cc(F)c(=O)[nH]c1=O | inactive
CCOC(=O)c1ccc(O)c(O)c1 | inactive
CC=C(Cl)Cl | inactive
COC(=O)C1=C(C)NC(C)=C(C(=O)O[C@@H]2CCCN(Cc3ccccc3)C2)[C@@H]1c1cccc([N+](=O)[O-])c1 | 5.35 µM (active)
CC(C)COCC(CN(Cc1ccccc1)c1ccccc1)N1CCCC1 (stereo not given) | inactive
CCOc1ccc(Cc2nccc3cc(OCC)c(OCC)cc23)cc1OCC | inactive
CC1(C)[C@H](C(=O)O)N2C(=O)C[C@H]2S1(=O)=O | inactive
CCOC(=O)c1ccc(OCCN2C[C@H](O)[C@@H](O)[C@H](O)[C@H]2CO)cc1 | inactive
